TDP1 cell noCPT: qHTS for Inhibitors of human tyrosyl-DNA phosphodiesterase 1 (TDP1): qHTS in cells in absence of CPT. 420,000 tested, 15% active. AID 686978, 2013. DT40 Tdp1-/- hTDP1 cells, no CPT, ATP luminescence, 48 h. Potency, µM (titrated, usually from 46.2 µM), for inactives: top-dose activity change, negative = growth inhibition, actives largely listed as inhibitors; note: potency is the fitted concentration of half-maximal effect; nearly all actives have a fitted effect of over 55% in size
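Compound effects on proliferation are scored in DT40 Tdp1-/-;hTDP1 cells in the absence of CPT. ATP levels (CellTiter-Glo luminescence) are recorded after a ≥48 hr, 37 °C incubation.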
ALOX12 inh: Primary qHTS assay for inhibitors of human arachidonate 12S-lipoxygenase (ALOX12): Round 2. AID 1671190, 2021. Potency, µM (highest dose often 108 µM), without a hit: at the highest dose activity change, negative = inhibition, actives largely listed as inhibitors. 580,000 tested, 1.1% active. purified 12hLO, xylenol orange hydroperoxide absorbance; note: potency is the fitted concentration of half-maximal effect
Target sequence (P18054 whole entry, looked up): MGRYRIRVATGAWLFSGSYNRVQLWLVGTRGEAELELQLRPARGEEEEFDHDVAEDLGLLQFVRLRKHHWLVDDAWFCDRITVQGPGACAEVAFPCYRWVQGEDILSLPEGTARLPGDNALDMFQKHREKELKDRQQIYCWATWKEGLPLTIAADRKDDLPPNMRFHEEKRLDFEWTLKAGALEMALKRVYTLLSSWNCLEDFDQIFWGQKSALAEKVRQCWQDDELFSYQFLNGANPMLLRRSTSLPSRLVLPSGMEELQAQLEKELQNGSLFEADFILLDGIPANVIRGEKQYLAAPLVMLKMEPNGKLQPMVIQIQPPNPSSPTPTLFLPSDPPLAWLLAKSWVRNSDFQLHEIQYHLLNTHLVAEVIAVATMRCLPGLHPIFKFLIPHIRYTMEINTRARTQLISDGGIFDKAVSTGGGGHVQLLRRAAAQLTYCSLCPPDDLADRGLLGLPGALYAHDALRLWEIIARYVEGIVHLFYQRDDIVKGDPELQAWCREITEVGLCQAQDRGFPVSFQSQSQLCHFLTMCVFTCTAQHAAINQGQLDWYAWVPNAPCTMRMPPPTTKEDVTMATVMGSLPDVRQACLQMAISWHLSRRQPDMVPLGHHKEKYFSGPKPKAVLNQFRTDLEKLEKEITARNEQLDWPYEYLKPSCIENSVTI
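Purified human 12hLO (150 nM final) in 25 mM Hepes, 0.01% Triton X-100, pH 7.0 was preincubated 15 min at room temperature with compound. Then 40 uM arachidonic acid was added, 30 min. Hydroperoxide was read by Fe-XO absorbance ratio 573/405 nm.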
IL-1B inflam inh: qHTS for Inhibitors of Inflammasome Signaling: IL-1-beta AlphaLISA Primary Screen; THP-1 LPS/ATP IL-1B secretion, AlphaLISA, 16 h; active compounds read low; 360,000 tested, 4.7% active; activity change, % at 57.5 µM; AID 743279, 2014; in the data active = activity change below about -50%; inconclusive = mostly about -30% to -49%
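THP-1 cells pretreated 1 hr with compounds (up to 57.5 uM final), then stimulated with LPS (250 ng/mL final) plus ATP (1.25 mM final); secreted IL-1B measured by AlphaLISA after 16 hr, decreased signal indicating inhibition.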
HT1080 IDH1KD tx: qHTS for induction of synthetic lethality in tumor cells producing 2HG: qHTS for the HT-1080-IDH1KD cell line. HT-1080 IDH1 knockdown viability, ATP luminescence, 48 h. Potency, µM (doses to about 46.1 µM), for inactives: top-dose activity, negative = toxicity, usual class: cytotoxic. 360,000 tested, 2% active. AID 686971, 2013;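 note: potency is the fitted concentration of half-maximal effect; 0% = DMSO wells and -100% = cell-free medium wells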
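Assay cells: HT-1080 with IDH1 knockdown, 750 per well, RPMI/5% FBS. Exposure: 48 h at 37 °C following 2 h pre-incubation. Read: CellTiter-Glo luminescence; fitted concentration-response, curve class assigned.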
HT1080NT lethal: qHTS for induction of synthetic lethality in tumor cells producing 2HG: qHTS for the HT-1080-NT fibrosarcoma cell line; AID 686970, 2013; Potency, µM (top dose mostly 46.1 µM), inactives show top-dose activity, negative = less viability, actives largely listed as cytotoxic; 360,000 tested, 1.6% active; HT-1080-NT fibrosarcoma viability, CellTiter-Glo ATP luminescence, 48 h;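 note: NT is the 2HG producing partner of a matched IDH1 knockdown line; potency is the fitted concentration of half-maximal effect; 0% = DMSO-treated cells and -100% = media-only wells without cells; nearly all actives have a fitted effect of over 55% in size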
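Compounds were tested in concentration-response format on HT-1080-NT cells for 48 hours at 37 degrees C. Cell viability came from CellTiter-Glo luminescence; curves were classified by r2, response magnitude and activity.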
TDP1 cell CPT: qHTS for Inhibitors of human tyrosyl-DNA phosphodiesterase 1 (TDP1): qHTS in cells in presence of CPT. chicken DT40 Tdp1-/-;hTDP1 cells + 20 nM CPT, ATP luminescence, 48 h. Potency, µM (series often up to 46.2 µM), for the others: top-dose activity change, negative = growth inhibition, actives largely listed as inhibitors. 420,000 tested, 12% active. AID 686979, 2013; note: potency is the fitted concentration of half-maximal effect; nearly all actives have a fitted effect of over 55% in size
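Chicken DT40 Tdp1-/- cells stably complemented with human TDP1 were seeded at 400 cells/well in medium containing 20 nM camptothecin, exposed to pin-transferred compounds, and grown at 37 °C for at least 48 hr. Viability was read as ATP luminescence.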
* marks the source's active call; other numbers are inactive results; ? = inconclusive; / = no result shown; [ ] = another dose, or the depositor's remark. This is one part of a sample in which hits are shown more often than they occur. Unless noted, calls come from the whole dose curve; as a rule, active = well fitted curve in the direction sought with a large enough effect; inconclusive = small, poorly fitted or top-dose-only effect, or another doubt; inactive = no such curve, though single readings can be large; an effect the other way counts as inactive or inconclusive. Unless noted, % is set by controls: 0 for no effect and ±100 for the full control effect.

SMILES	TDP1 cell noCPT	ALOX12 inh	IL-1B inflam inh	HT1080 IDH1KD tx	HT1080NT lethal	TDP1 cell CPT
CN(Cc1nc(-c2ccc(Cl)cc2)no1)C(=O)c1ccco1	?	-19.5%	-8.6	-13.6%	-17.8%	-25.7%
O=C(NCC1(COc2ccc(C(F)(F)F)cn2)C[C@@H](O)[C@@H](O)C1)C1CC1 (stereo partly drawn)	/	102.1%[176 µM]	/	/	/	/
CCOc1ccc(N(Cc2nc3nc(C)cc(C)n3n2)S(=O)(=O)c2ccc(C)cc2)cc1	/	-23.7%	/	/	/	/
Cc1ccc(NC(=O)c2ncn(CCCN3CCN(c4ccccn4)CC3)n2)cc1C	25.9µM*	?	-5.9	-5.6%	-1.5%	?
CC(C)C(C)NC(=O)COc1ccc([N+](=O)[O-])cc1Cl (stereo not drawn)	?	-11.0%	-8.2	-10.5%	0.8%	8.2µM*
O=C(COC(=O)c1ccccc1C(=O)OCC(=O)NCCc1c[nH]c2ccccc12)NCCc1c[nH]c2ccccc12	23.1µM*	-0.8%	-20.4	-22.8%	?	?
O=C(CS(=O)(=O)c1ccccc1)Nc1nnc(C(F)(F)F)s1	-18.7%	-23.0%	15.8	3.4%	-0.1%	-0.2%
CCOC(=O)CCS(=O)(=O)c1ccc(-c2ccc(S(=O)(=O)CCC(=O)OCC)cc2)cc1	-12.0%	16.6%	-98.9*	3.5%	4.6%	-12.7%
CCOc1ccc(Br)cc1C(=O)N/N=C/c1ccccn1	?	/	31.1	-26.8%	-20.6%	?
CC1CCN(c2c(NCC3CCC(C(=O)NCCc4ccc(Cl)cc4)CC3)c(=O)c2=O)CC1 (stereo not drawn)	-83.7%	-3.9%	?	-5.8%	1.6%	?
O=C(NCCc1ccncc1)C1CN(C(=O)c2ccc(F)c(F)c2)CC12CCOCC2 (stereo not drawn)	/	-10.0%	/	/	/	/
COC(=O)[C@@]12C[C@@H](CC(=O)NCc3cccc4ccccc34)C(=O)N(Cc3ccc4c(c3)OCO4)C1=CCC(C)(C)C2	13µM*	2.4%	-86.7*	?	?	?
COc1ccc(OCC(=O)NCc2ccc3c(c2)CCN3C(=O)c2cccc(C)c2)cc1	1.84µM*	-4.8%	/	/	/	1.84µM*
Clc1ccccc1C(c1nnnn1Cc1ccco1)N1CCN(Cc2ccco2)CC1 (stereo not drawn)	?	44.7µM*	-28.3	-0.2%	1.7%	-10.4%
Cc1ccc(S(=O)(=O)N2CCN(C(=O)[C@H](Cc3ccccc3)NC(=O)c3ccco3)CC2)cc1	?	169.2%	11.2	3.2%	-1.4%	?
COc1ccc(CNC(=O)CSc2nc(-c3ccc(OC)cc3)cc(C(F)(F)F)n2)cc1	-16.6%	0.0%	/	/	/	-20.1%
CCn1c2c(c(=O)n3ncc(C(=O)Nc4ccc(F)cc4Cl)c13)CN(Cc1ccc(OC)cc1)CC2	23.1µM*	?	/	/	/	?
COc1ccc(C)c2sc(NC(=O)CCS(=O)(=O)c3ccccc3)nc12	16.4µM*	-18.7%	-90.4*	?	-9.5%	23.1µM*
CC1NC(=O)NC1CCCCCC(=O)Nc1ccc(F)cc1 (stereo not drawn)	-1.2%	2.1%	-96.9*	12.0%	13.3%	-20.3%
COc1ccc(-c2c(-c3cc(OC)cc(OC)c3)n(C)c3ccc(-c4cnc(N)nc4)cc23)cc1	?	?	-7.7	3.9%	0.0%	-25.9%
COc1cccc2ccc(N3CCN(Cc4ccccc4)CC(O)C3)nc12 (stereo not drawn)	/	15.5%	/	/	/	/
CC(C)CNC(=O)C1COC2(CCN(C(=O)CC(C)C)CC2)N1C(=O)c1ccco1 (stereo not drawn)	/	40.9%	/	/	/	/
CC(C)N(CCCNC(=O)c1nn(C)c2c1CS(=O)(=O)c1ccccc1-2)Cc1ccccc1	-3.4%	11.7%	4.0	-2.5%	-5.4%	16.4µM*
CC(C)c1cc(C(=O)Nc2ccc(C(=O)N(C)C)cc2)c2ccccc2n1	/	64.6%	/	/	/	/
CCC1CCc2nc3sc(C(=O)Nc4ccc(F)cc4F)c(N)c3cc2C1 (stereo not drawn)	?	-21.2%	/	/	/	8.2µM*
SMILES	TDP1 cell noCPT	ALOX12 inh	IL-1B inflam inh	HT1080 IDH1KD tx	HT1080NT lethal	TDP1 cell CPT
O=C(NCCc1c[nH]c2ccccc12)c1cc(F)ccc1F	/	-22.1%	/	/	/	/
COC(=O)C1=C(C(=O)OC)[C@]2([C@@H]3C/C=C\CN[C@@H](Cc4ccccc4)C(=O)N3Cc3ccccc3)C=C[C@H]1O2	?	/	/	/	/	25.1µM*
O=C(O)c1ccccc1C(=O)N1CCN(Cc2ccc3c(c2)OCO3)CC1	24.3%	-1.0%	28.8	18.5%	18.3%	10.1%
Cc1nn2c(NCCN(C)C)c3c(nc2c1-c1ccccc1)CCCC3	1.03µM*	0.0%	-57.6*	14.6µM*	14.6µM*	0.581µM*
CCOc1ccc(NC(=O)c2ccc(NC(=O)c3ccc(CN4CCOCC4)cc3)cc2)cc1	-18.2%	-8.5%	0.0	-11.3%	2.1%	-5.3%
CCN(C(=O)Cn1c(=O)c2c(ncn2CC)n(Cc2ccccc2)c1=O)c1cccc2ccccc12	/	6.0%	/	/	/	/
Cc1c(C(=O)NCCN(C)C)oc2c1-c1nn(Cc3ccccc3Cl)cc1CC2	?	-23.3%	/	/	/	?
COc1ccc(Nc2nc(N)c(C(=O)c3ccc(F)cc3)s2)cc1	0.581µM*	?	-22.1	1.84µM*	?	0.731µM*
COc1cc(C=C(C#N)C(=O)c2ccccc2)cc(OC)c1OC	-1.7%	-14.3%	0.0	5.0%	11.0%	-3.7%
COc1cc(Cn2c(-c3nonc3N)nc3ccccc32)ccc1C	4.11µM*	81.7%	7.5	1.84µM*	3.66µM*	2.91µM*
CC(C)c1nc2n(n1)C1(CCCCC1)[C@@H]1CCCC[C@@H]1N2	23.1µM*	-10.6%	/	/	/	?
COc1ccc(C(=O)NCCn2cc(SCC(=O)Nc3cccc(C)c3)c3ccccc32)cc1	?	-5.9%	/	/	/	16.4µM*
Cc1c2ccccc2cc(Cc2ccccc2)[n+]1C	13µM*	5.62µM*	18.1	20.6µM*	-0.2%	23.1µM*
c1ccc(-c2nnsc2-c2nc3ccccc3[nH]2)cc1	?	3.8%	55.4	5.0%	-5.9%	-4.7%
CN1CCC2(C1)CN(CC1CC1)c1ccc(C(=O)NCCOc3ccccc3)cc12 (stereo not drawn)	/	40.4%[176 µM]	/	/	/	/
CSc1ccc(/C=C(\NC(=O)c2ccc(C)cc2)C(=O)NN)cc1	3.8%	94.3%	?	4.0%	-4.4%	7.7%
COCCOc1ncccc1-c1noc([C@@H]2CCCN2Cc2ccc(OC)cc2O)n1	/	13.2%[176 µM]	/	/	/	/

Bioassay records from PubChem.
